This is part of a sample that, as a whole, favours compounds with a hit. Of some 83,000 tested, about 20% had one in any assay.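 Plates (96-well) were seeded with cells, treated with compound at one concentration, and incubated for 48 hours before percent growth was determined.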 Activity calls are given as the source filed them. How the source made its calls: active means growth percent below 10; inactive means the rest.
Assays:
Test in all cases: NCI-60 one-dose screen, 48 h (100 = growth as untreated, 0 = no growth, -100 = all killed)
Settings in all cases: 10 µM unless noted
NCI-H23 lung = system: NCI-H23 lung
NCI-H226 lung = system: NCI-H226 lung
NCI-H322M lung = system: NCI-H322M lung
HOP-62 NSCLC = system: HOP-62 NSCLC
NCI-H460 lung = system: NCI-H460 lung
HOP-92 NSCLC = system: HOP-92 NSCLC
NCI-H522 lung = system: NCI-H522 lung
786-0 renal = system: 786-0 renal
COLO 205 colon = system: COLO 205 colon
DU-145 prostate = system: DU-145 prostate
K-562 leukemia = system: K-562 leukemia
MALME-3M melanoma = system: MALME-3M melanoma
MDA-MB-231 breast = system: MDA-MB-231 breast
RXF 393 renal = system: RXF 393 renal
SF-268 CNS = system: SF-268 CNS
SF-295 CNS = system: SF-295 CNS
SF-539 CNS = system: SF-539 CNS
UACC-257 melanoma = system: UACC-257 melanoma
M14 melanoma = system: M14 melanoma
A549/ATCC NSCLC = system: A549/ATCC NSCLC

Measured: growth

N=C(N)c1ccc(-c2ccc(-c3ccc(Cl)cc3)s2)nc1
active: NCI-H322M lung -30.3% | NCI-H460 lung -90.2% | NCI-H522 lung -52.5% | COLO 205 colon -71.8% | DU-145 prostate -94.8% | K-562 leukemia -45.1% | MDA-MB-231 breast -47% | SF-539 CNS -55.2%
inactive: NCI-H23 lung 62.8% | NCI-H226 lung 84.5% | HOP-62 NSCLC 36% | HOP-92 NSCLC 65.1% | 786-0 renal 71.3% | MALME-3M melanoma 87.3% | RXF 393 renal 60.1% | SF-268 CNS 57.6% | SF-295 CNS 27.1% | UACC-257 melanoma 82.3%

O=C(O)CCCN1C(=O)/C(=C/C(Cl)=C/c2ccccc2)SC1=S
active: 786-0 renal -11.5% | MALME-3M melanoma -2.99% | RXF 393 renal -16.5% | M14 melanoma 9.62%
inactive: NCI-H23 lung 31.3% | NCI-H226 lung 41.9% | NCI-H322M lung 77.2% | HOP-62 NSCLC 88% | NCI-H460 lung 57.4% | HOP-92 NSCLC 14.2% | NCI-H522 lung 12.2% | COLO 205 colon 11.6% | DU-145 prostate 18.9% | K-562 leukemia 14.7% | MDA-MB-231 breast 38.1% | SF-268 CNS 56.1% | SF-295 CNS 49.5% | SF-539 CNS 10% | UACC-257 melanoma 40.8%

O=C(CSc1nc2ccc([N+](=O)[O-])cc2[nH]1)Nc1cccc(C(F)(F)F)c1
inactive: NCI-H226 lung 10.8% | NCI-H322M lung 50.1% | HOP-62 NSCLC 27.6% | NCI-H460 lung 14.4% | 786-0 renal 23.9% | COLO 205 colon 16.8% | DU-145 prostate 30.6% | K-562 leukemia 13.6% | MDA-MB-231 breast 38.5% | RXF 393 renal 44.7% | SF-268 CNS 24.3% | SF-295 CNS 33% | SF-539 CNS 36.5% | UACC-257 melanoma 14.3% | M14 melanoma 27.6%
active: NCI-H23 lung 1.74% | HOP-92 NSCLC -28.9% | NCI-H522 lung 3.44% | MALME-3M melanoma -0.63%

O=C1/C(=C/c2ccc(F)cc2)COc2ccc(O)cc21
active: K-562 leukemia 4.82%
inactive: NCI-H23 lung 97% | NCI-H226 lung 108% | NCI-H322M lung 94.6% | HOP-62 NSCLC 104% | NCI-H460 lung 98.8% | HOP-92 NSCLC 104% | NCI-H522 lung 75.7% | 786-0 renal 79.8% | COLO 205 colon 94.3% | DU-145 prostate 96.5% | MALME-3M melanoma 85.6% | MDA-MB-231 breast 97.2% | RXF 393 renal 104% | SF-268 CNS 90% | SF-295 CNS 104% | SF-539 CNS 87.2% | UACC-257 melanoma 107% | M14 melanoma 88.1%

O=C1c2ccc3c4ccc5c6c(ccc(c7ccc(c2c37)C(=O)N1CCC[P+](c1ccccc1)(c1ccccc1)c1ccccc1)c64)C(=O)N(CCC[P+](c1ccccc1)(c1ccccc1)c1ccccc1)C5=O
active: MALME-3M melanoma -27.8%
inactive: NCI-H23 lung 28.1% | NCI-H226 lung 105% | NCI-H322M lung 84.2% | HOP-62 NSCLC 60.3% | NCI-H460 lung 28% | HOP-92 NSCLC 77.3% | NCI-H522 lung 67.6% | A549/ATCC NSCLC 43.8% | 786-0 renal 91.2% | DU-145 prostate 40.8% | K-562 leukemia 16.4% | MDA-MB-231 breast 59.6% | RXF 393 renal 95% | SF-268 CNS 57.6% | SF-295 CNS 42.5% | SF-539 CNS 47.4% | UACC-257 melanoma 21.5% | M14 melanoma 18.8%

O=C1Nc2ccccc2/C1=C\c1nc(-c2ccccc2F)n2ccccc12
active: NCI-H226 lung -1.5% | HOP-62 NSCLC -1.47% | NCI-H460 lung -20.4% | NCI-H522 lung -23% | 786-0 renal -34.5% | DU-145 prostate -26.7% | MDA-MB-231 breast 8.66% | RXF 393 renal -42.7% | SF-539 CNS -1.95%
inactive: NCI-H23 lung 33.2% | NCI-H322M lung 26% | HOP-92 NSCLC 40.4% | COLO 205 colon 72.8% | K-562 leukemia 74.1% | MALME-3M melanoma 34.4% | SF-268 CNS 24.7% | SF-295 CNS 38.1% | UACC-257 melanoma 45.7% | M14 melanoma 53.4%

CN(C)CCCC1(c2ccc(F)cc2)OCc2cc(-c3cncc4ccccc34)ccc21 (stereo unspecified)
active: K-562 leukemia 1.06% | MALME-3M melanoma -85% | UACC-257 melanoma -64.5% | M14 melanoma -56%
inactive: NCI-H23 lung 77.6% | NCI-H226 lung 77.2% | NCI-H322M lung 51.5% | HOP-62 NSCLC 65% | NCI-H460 lung 10.6% | HOP-92 NSCLC 49.5% | NCI-H522 lung 42.9% | 786-0 renal 46.8% | COLO 205 colon 16.3% | DU-145 prostate 48.5% | MDA-MB-231 breast 38.3% | RXF 393 renal 20.1% | SF-268 CNS 49.5% | SF-295 CNS 17.8% | SF-539 CNS 54.9%

Cc1cc2c(O)c(-c3cc(Cl)ccc3Cl)c3sc(=O)oc3c2cc1C
active: HOP-92 NSCLC -15.5%
inactive: NCI-H23 lung 44.2% | NCI-H226 lung 58% | NCI-H322M lung 89.8% | HOP-62 NSCLC 87.8% | NCI-H460 lung 34.4% | NCI-H522 lung 26.4% | A549/ATCC NSCLC 60.2% | 786-0 renal 83.8% | DU-145 prostate 69.5% | K-562 leukemia 28.3% | MALME-3M melanoma 100% | MDA-MB-231 breast 77.3% | RXF 393 renal 86% | SF-268 CNS 65% | SF-295 CNS 72.5% | SF-539 CNS 89.9% | UACC-257 melanoma 60.8% | M14 melanoma 81.1%

Reference: PubChem BioAssay (NCI)
